Results: PubChem BioAssay (Tox21)
Results filed as inconclusive are left out. The source made the active and inactive calls. Calls come from the whole dose curve; as a rule, active = well fitted cell-killing curve with a large enough effect in the repeat runs; inconclusive = weak or mixed curves, or effect the other way; inactive = flat fitted curve, though single readings scatter.

Experiment: qHTS assay to identify small molecule agonists of the TGF-beta/Smad signaling pathway - cell viability counter screen (AID 1346829); note: top concentration of the series differs between compounds; nearly all actives have a fitted effect of over 45% in size
Details: SBE-bla HEK293T viability, CellTiter-Glo luminescence, 5 h; series mostly up to 76.8 µM
Excerpt: National Center for Advancing Translational Sciences [NCATS]
NIH Chemical Genomics Center [NCGC]
U.S. Environmental Protection Agency [EPA]
National Institutes of Environmental Health Sciences [NIEHS]
National Toxicology Program [NTP]
U.S. Food and Drug Administration [FDA]
Transforming growth factor beta (TGF-beta) superfamily consists of a large number of structurally related dimeric proteins that act as hormones or local mediators in regulating a wide range of biological functions. This superfamily includes TGF-betas themselves, the bone morphogenetic proteins (BMPs) and the activins. These ligands induce oligomerization of serine/threonine receptor kinases and phosphorylate the cytoplasmic signaling molecules of Smad protein family. CellSensor SBE-bla HEK 293T cell line (Life Technologies, Carlsbad, CA), responsive to TGF-beta was used to screen Tox21 10K compound library for identification of agonists/antagonists of the Smad signaling pathway. This cell line contains a beta-lactamase reporter gene under control of the Smad binding element (SBE) stably integrated into HEK 293T cells. Also cytotoxicity of the compounds was tested in parallel by measuring the cell viability using CellTiter-Glo assay system in the same wells.
Tox21 Assay Protocol Summary:
SBE-bla HEK 293T cells were dispensed at 4,000/well in 6 uL of assay medium into black wall/clear-bottom 1536-well plates using a Multidrop Combi (ThermoFisher Scientific, Waltham, MA) dispenser. After the assay plates were incubated at 37 C and 5% CO2 for an overnight, 23 nL of compounds dissolved in DMSO, positive controls or DMSO only was transferred to the assay plate by a Pintool station (Kalypsys, San Diego, CA). The assay plates were incubated at 37 C and 5% CO2 for 5 hr. One uL of LiveBLAzer B/G FRET substrate (Life Technologies) was added using a Flying Reagent Dispenser (FRD, Aurora Discovery, San Diego, CA) and the plates were incubated at room temperature for 2 hr. Fluorescence intensity (405 nm excitation, 460 nm and 530 nm emissions) was measured using an Envision plate reader (PerkinElmer, Shelton, CT). For cytotoxicity read, 4 uL of CellTiter-Glo reagent (Promega Corporation, Madison, WI) was added to each well of the assay plates using FRD. After 30min incubation at room temperature, the luminescence intensity was measured using ViewLux plate reader (PerkinElmer).

Row | Structure (SMILES) | outcome
1 | CC(CN)CC(C)(C)CCN (stereo not given) | inactive
2 | COCCc1ccc(OCC2CO2)cc1 (stereo not given) | inactive
3 | Nc1cccc(O)c1 | inactive
4 | O=C(O)Cc1ccc(Cl)cc1Cl | inactive
5 | CCn1ccc(NS(=O)(=O)c2ccc(N)cc2)nc1=O | inactive
6 | CC[C@H](C)C(=O)O[C@H]1C[C@H](O)C=C2C=C[C@H](C)[C@H](CC[C@@H](O)C[C@@H](O)CC(=O)O)[C@H]21 | inactive
7 | CCCCCCCCC(=O)Cl | inactive
8 | CCCCCCCCSCC | inactive
9 | O=C1CC(c2ccc(Cl)cc2)CC(=O)N1 | inactive
10 | CC1COc2ccccc2N1 (stereo not given) | inactive
11 | CCCC/C=C\CCCCCCCCCC=O | inactive
12 | CCCCCCCCOS(=O)(=O)O | inactive
13 | C[C@H](N)[C@H](O)c1cccc(O)c1 | inactive
14 | OCCCCC(O)CO (stereo not given) | inactive
15 | CC(C)=O | inactive
16 | O=C1O[C@@H]2[C@@H](O)[C@H](O)O[C@@H]2[C@H]1O | inactive
17 | CCCCNC1CC(C)(C)NC(C)(C)C1 | inactive
18 | CC(COC(C)(C)C)OCCCO (stereo not given) | inactive
19 | CCCCN | inactive
20 | Cc1ccccc1OCC(O)CO (stereo not given) | inactive

Row | Structure (SMILES) | outcome
21 | CC(C)NCC(O)COc1ccc(COCCOC(C)C)cc1 (stereo not given) | inactive
22 | C=C(C)C(=O)OCCN(CC)CC | inactive
23 | CCN(C)C(=O)Oc1cccc([C@H](C)N(C)C)c1 | inactive
24 | C=C(C)C(=O)OCC(C)(C)COC(=O)C(=C)C | inactive
25 | CC(=C(CCOC(=O)C(C)C)SSC(CCOC(=O)C(C)C)=C(C)N(C=O)Cc1cnc(C)nc1N)N(C=O)Cc1cnc(C)nc1N | inactive
26 | Nc1ccc([N+](=O)[O-])c(N)c1 | inactive
27 | O=C(O)C(=O)Cc1ccccc1 | inactive
28 | O=C(O)CCSSCCC(=O)O | inactive
29 | OCCN(CCO)c1cccc(Cl)c1 | inactive
30 | CCc1ccc(C=O)cc1 | inactive
31 | CCCCC(CC)COCCO (stereo not given) | inactive
32 | O=C(NCCN1CCOCC1)c1ccc(Cl)cc1 | inactive
33 | O=C1c2ccccc2C(=O)C1c1ccccc1 | inactive
34 | CC(CC=O)CCCC(C)(C)O (stereo not given) | inactive
35 | CC(C)(C)NC(N)=O | inactive
36 | O=C(OCc1ccccc1)C(=O)OCc1ccccc1 | inactive
37 | Brc1ccc(-c2ccccc2)cc1 | inactive
38 | Cc1c(I)c(=O)n(-c2ccccc2)n1C | inactive
39 | Oc1ccccc1-c1nnco1 | inactive
40 | NNc1nnc(NN)c2ccccc12 | inactive
